According to PubChem BioAssay AID1159580 (chemical genetic matrix, 2015):
Screen size: about 5,500 compounds; about 2,000 (36%) were called active. About 18% were inconclusive and are not listed. No stated cut-off is given here; in the data, active means normalized growth mostly below about 0.91 (no sharp cut-off); inconclusive means no clear call, values can overlap the other calls; inactive means mostly above about 0.92. The list shows a part of the results.

Experiment: chemical genetic growth profiling, strain panel (AID 1159580);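 further: tested at 20 µM; growth read once vehicle control cultures reached saturation at 30 °C; 1 = growth at the plate median or of vehicle wells; lower values mean less growth of the strain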
Conditions: growth OD
[1] = S. cerevisiae deletion strains, locus YHR030C, strain SLT2, hits give low values
[2] = S. cerevisiae deletion strains, locus YAL013W, strain DEP1, hits give low values
[3] = S. cerevisiae deletion strains, locus YBR229C, strain ROT2, hits give low values
[4] = S. cerevisiae deletion strains, locus YDL101C, strain DUN1, hits give low values
[5] = S. cerevisiae deletion strains, locus YDL134C, strain PPH21, hits give low values
[6] = S. cerevisiae deletion strains, locus YDR150W, strain NUM1, hits give low values
[7] = S. cerevisiae deletion strains, locus YEL061C, strain CIN8, hits give low values
[8] = S. cerevisiae deletion strains, locus YGR078C, strain PAC10, hits give low values
[9] = S. cerevisiae deletion strains, locus YGR229C, strain SMI1, hits give low values
[10] = S. cerevisiae deletion strains, locus YHR087W, strain rtc3, hits give low values
[11] = S. cerevisiae deletion strains, locus YJL187C, strain SWE1, hits give low values
[12] = S. cerevisiae deletion strains, locus YJR043C, strain POL32, hits give low values
[13] = S. cerevisiae deletion strains, locus YJR075W, strain HOC1, hits give low values
[14] = S. cerevisiae deletion strains, locus YKL190W, strain CNB1, hits give low values
[15] = S. cerevisiae deletion strains, locus YLR039C, strain RIC1, hits give low values
[16] = S. cerevisiae deletion strains, locus YLR058C, strain SHM2 (second series), hits give low values
[17] = S. cerevisiae deletion strains, locus YLR085C, strain ARP6, hits give low values
[18] = S. cerevisiae deletion strains, locus YLR262C, strain YPT6, hits give low values
[19] = S. cerevisiae deletion strains, locus YML094W, strain GIM5, hits give low values
[20] = S. cerevisiae deletion strains, locus YMR219W, strain ESC1, hits give low values
[21] = S. cerevisiae deletion strains, locus YMR263W, strain SAP30, hits give low values
[22] = S. cerevisiae deletion strains, locus YNL153C, strain GIM3, hits give low values
[23] = S. cerevisiae deletion strains, locus YNL298W, strain CLA4 (second series), hits give low values
[24] = S. cerevisiae deletion strains, locus YNL322C, strain KRE1, hits give low values
[25] = S. cerevisiae deletion strains, locus YNR030W, strain Alg12, hits give low values
[26] = S. cerevisiae deletion strains, locus YPL055C, strain LGE1, hits give low values
[27] = S. cerevisiae deletion strains, locus YPL241C, strain CIN2, hits give low values
[28] = S. cerevisiae deletion strains, locus YPR135W, strain CTF4, hits give low values
[29] = S. cerevisiae strains, strain wild type, hits give low values

Measured: normalized growth

CN(C(=O)C(Cl)Cl)c1ccc(OC(=O)c2ccco2)cc1
inactive: [1] 0.959 | S. cerevisiae deletion strains, locus YHR079C, strain IRE1, hits give low values 0.98 | S. cerevisiae deletion strains, locus YJL095W, strain BCK1, hits give low values 0.973 | S. cerevisiae deletion strains, locus YJR066W, strain TOR1, hits give low values 0.915 | S. cerevisiae deletion strains, locus YLR113W, strain HOG1, hits give low values 1.05 | S. cerevisiae deletion strains, locus YNL183C, strain NPR1, hits give low values 0.96 | S. cerevisiae deletion strains, locus YOR231W, strain MKK1, hits give low values 0.975 | S. cerevisiae deletion strains, locus YPL256C, strain CLN2, hits give low values 1

COC(=O)c1scc(S(=O)(=O)C(C)C)c1N/N=C(/C#N)C(=O)c1ccccc1
active: [24] 0.942
inactive: [2] 0.965 | [3] 0.974 | [4] 0.986 | [5] 0.974 | [6] 0.973 | [7] 0.965 | [8] 0.969 | [9] 0.971 | [1] 0.929 | [10] 0.927 | [11] 1.03 | [12] 0.995 | [13] 0.961 | [14] 0.976 | [15] 0.902 | [16] 0.954 | [17] 1.06 | [18] 0.839 | [19] 1.04 | [20] 0.95 | [21] 0.905 | [22] 0.998 | [23] 0.983 | [25] 1.01 | S. cerevisiae deletion strains, locus YOL006C, strain TOP1, hits give low values 0.923 | [26] 0.885 | [27] 1.02 | [28] 0.928 | [29] 0.967

CC(C)S(=O)(=O)c1csc(C(N)=O)c1Cl
inactive: [2] 1.01 | [3] 1.02 | S. cerevisiae deletion strains, locus YCL061C, strain MRC1, hits give low values 1.02 | [4] 0.989 | [5] 1.01 | [6] 0.958 | [7] 1.04 | [8] 1 | [9] 1 | [1] 1.09 | [10] 1 | [11] 0.983 | [12] 1.01 | [13] 1.01 | [14] 1.01 | [15] 1.05 | [16] 1.01 | [17] 1.02 | [18] 1.05 | [19] 0.996 | [20] 1.01 | [21] 0.996 | S. cerevisiae deletion strains, locus YMR307W, strain GAS1, hits give low values 1.01 | [22] 1 | [23] 1.04 | [24] 1.01 | [25] 1.03 | [26] 0.954 | [27] 0.991 | [28] 1.07 | [29] 1.02
